# Screening data from PubChem BioAssay.
# phage Ecoli inh = E. coli growth loss with phage present. growth absorbance. inhibition, % at 11.9 µM. 360,000 tested, 0.26% active. AID 651602; in the data active = inhibition above about 11%
# p-CIP stab down = p/CIP protein destabilization; F442A p/CIP-EGFP cells, EGFP fluorescence, 16 h; decrease of EGFP signal, % at 10 µM; 290,000 tested, 0.01% active; AID 1984;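 active = EGFP signal decrease of at least 30% at 10 µM or well 3 SD below plate mean, unless failing retest; inactive = the rest, including hits failing retest or dose response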
# Tat export inh = blocks Tat-dependent protein export in E. coli. inhibition, % at 10 µM. E. coli MC4100 TorA-mCherry Tat export, fluorescence. 340,000 tested, 0.036% active;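 active = mean replicate inhibition at least 50% and at least half of replicates individually reaching 50%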;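 also: exported cargo escapes ClpAP degradation while cytoplasmic cargo is degraded and loses fluorescence; 0% = median of neutral control wells and 100% = median of NaSCN control wells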
# E coli growth-1 = E. coli growth inhibition; Escherichia coli growth, OD600, 23 h; hits give low values; OD600 absorbance (no concentration beside the values); 330,000 tested, 0.21% active; AID 1053175;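 active = OD600 absorbance below the run mean of sample wells minus 3.6 SD, in any replicate, cut at about 0.56 in these data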
# AddAB inh = less growth of phage-infected E. coli with AddAB | E. coli expressing H. pylori AddAB, absorbance growth | inhibition, % at 11.9 µM | 330,000 tested, 0.29% active; in the data active = inhibition above about 12%;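 also: 0% = vehicle wells of infected cells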
# E coli growth-2 = counter-screen for AddAB inhibitors: E. coli growth inhibition | inhibition, % at 11.9 µM | E. coli V3065 growth, OD600 absorbance, 18 h | 330,000 tested, 0.27% active;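 active = inhibition above the campaign's mean inhibition across all tested compounds plus 3 SD, cut at about 9.9% in these data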;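 also: uninfected addAB+ strain grown without phage in ampicillin broth; 0% = DMSO wells and 100% = ciprofloxacin 0.95 µg/ml wells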
# AddAB confirm = growth loss of T4-infected E. coli expressing H. pylori AddAB, confirmed. shares compounds with AddAB inh. E. coli V3065 expressing H. pylori AddAB, T4 phage, OD; T4 phage with gene 2 nonsense mutations. inhibition, % at 11.9 µM. 880 tested, 64% active. AID 488942;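 active = mean inhibition above a set limit taken from the earlier primary screen, cut at about 13% in these data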;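 also: higher means less bacterial growth since AddAB block lets phage replicate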
# RecBCD counter = counter-screen: growth loss of RecBCD+ E. coli with mutant T4 phage; 880 tested, 73% active; inhibition, % at 11.9 µM; E. coli V66 + mutant T4 phage, OD growth; shares compounds with AddAB inh;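 active = mean inhibition above the mean of solvent-only control wells plus 3 SD, cut at about 4% in these data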;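 also: optical density read after an 18 h incubation at 37 °C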
# bact viab count = reduces bacterial viability, AddAB inhibitor counter-screen | shares compounds with AddAB inh | absorbance (AddAB counterscreen) | inhibition, % at 11.9 µM | 880 tested, 35% active | AID 488956; in the data active = inhibition above about 25%
# * marks the source's active call; other numbers are inactive results; ? = inconclusive; nt = no result given. Sampled rows, rich in hits. Any-hit rate of the full collection: about 0.51%.
SMILES,phage Ecoli inh,p-CIP stab down,Tat export inh,E coli growth-1,AddAB inh,E coli growth-2,AddAB confirm,RecBCD counter,bact viab count
O=S1(=O)Nc2c(ccc3cccnc23)-c2ccccc21,nt,-22,21,0.22*,51*,51*,45*,49*,46*
CC(=O)c1ccc(N(CC(=O)NC2CCCC2)C(=O)c2csnn2)cc1,0,-6,4,0.61,1,2,nt,nt,nt
C[C@H]1c2cccc(O)c2C(O)=C2C(=O)[C@]3(O)C(O)=C(C(N)=O)C(=O)[C@@H](N(C)C)C3[C@@H](O)C21 (stereo partly specified),101*,nt,146*,nt,99*,100*,99*,98*,100*
CC(=O)NC(c1ccco1)c1cc(F)c2cccnc2c1O (stereo unspecified),1,nt,-2,0.69,-2,1,nt,nt,nt
O=C(Cn1ncc2c(=O)oc3ccccc3c21)N1CCCN(Cc2ccccc2F)C1,0,3,5,0.8,0,-2,nt,nt,nt
O=C(Nc1ccccn1)c1ccc([N+](=O)[O-])o1,nt,-3,-11,0.53,98*,72*,57*,17*,62*
C=CCn1c(Sc2ncc([N+](=O)[O-])s2)n[nH]c1=O,9,-16,10,0.45*,17*,3,99*,12*,21
COc1ccc(C2=CC(=O)CC(c3ccc(OC)cc3)C2)cc1 (stereo unspecified),2,-26,0,nt,16*,10*,-4,1,-2
O=C(Nc1nnc(C(F)(F)F)s1)c1ccc(Br)s1,4,-23,-3,0.62,14*,9,4,6.7*,1
COc1cc(NS(=O)(=O)c2ccc(NC(=S)NC(=O)c3sc4ccccc4c3Cl)cc2)ncn1,8,5,6,0.72,13*,5,-2,2,0
CC(=O)c1cccc(NC(=O)CCNS(=O)(=O)c2cccc3nonc23)c1,5,9,-17,0.68,13*,7,6,4.5*,5
Cn1cc(CC(=O)N2CCN(c3ccc(Cl)cc3)CC2)c2ccccc21,1,-4,18,0.67,2,1,nt,nt,nt
CCc1ccc(OCCOCC(O)CN2CCN(Cc3ccc(Cl)cc3)CC2)cc1 (stereo unspecified),4,6,7,0.66,4,1,nt,nt,nt
Cc1ccc(/C=C/C(=O)Nc2ccc(S(N)(=O)=O)cc2)o1,-1,2,2,0.69,2,4,nt,nt,nt
O=C(c1ccccc1)c1c2c(cc3sc4ccccc4[n+]13)-c1cccc3cccc-2c13,7,-25,7,0.48*,16*,5,89*,1,19
CCOC(=O)N/N=C\c1ccc([N+](=O)[O-])o1,6,-10,?,nt,31*,26*,98*,13*,29*
O=[N+]([O-])c1ccc(/C=N/NS(=O)(=O)c2ccc(Cl)cc2)o1,8,-6,5,nt,96*,22*,101*,7.7*,43*
CCC(=O)O[C@@H]1CC(=O)O[C@H](C)CC=CC=C[C@@H](O)[C@H](C)C[C@H](CC=O)[C@H](O[C@H]2O[C@H](C)[C@@H](O[C@H]3C[C@@](C)(O)[C@@H](OC(=O)CC)[C@H](C)O3)[C@H](N(C)C)[C@H]2O)[C@H]1OC,nt,0,nt,nt,nt,nt,nt,nt,nt
CCn1c(NC2CCCCC2)nc2ccccc21,-2,2,-2,0.74,-1,1,nt,nt,nt
Cc1ccc(NC(=O)COn2nnc3ccc(S(=O)(=O)N(C)C)cc32)cc1F,4,-6,1,0.73,2,-1,nt,nt,nt
O=C1c2ccccc2NC(c2ccc(-c3ccc(F)cc3)o2)N1O (stereo unspecified),2,nt,-5,nt,7,6,nt,nt,nt
Cc1cc2ccccn2c1C(=O)c1ccc([N+](=O)[O-])o1,12*,-31,12,0.69,40*,20*,95*,8.4*,40*
O=C(CSc1ccc(-c2ccccn2)nn1)Nc1ccc(F)c(F)c1,8,-11,17,0.69,14*,14*,7,9.7*,7
CCNc1c([N+](=O)[O-])c(=O)oc2ccccc12,5,-16,4,0.61,13*,8,29*,2,3
COCC1CCN(Cc2nc(COc3ccccc3)no2)C1 (stereo unspecified),-1,-8,5,0.71,32*,33*,-5,-1,-5
SMILES,phage Ecoli inh,p-CIP stab down,Tat export inh,E coli growth-1,AddAB inh,E coli growth-2,AddAB confirm,RecBCD counter,bact viab count
O=c1[nH]cnc2c1ncn2[C@@H]1C[C@@H](O)[C@H](CO)O1,1,-10,-13,0.61,2,-2,nt,nt,nt
CCc1ccc(N2CC(C(=O)OCc3nc4ccsc4c(=O)[nH]3)CC2=O)cc1 (stereo unspecified),-1,nt,-6,0.71,2,0,nt,nt,nt
O=c1oc2ccccc2c(NC(c2ccccc2)c2ccccc2)c1[N+](=O)[O-],3,2,-13,0.7,39*,6,101*,5.3*,12
O=[N+]([O-])c1cnc(Sc2ccncn2)s1,10,-19,-13,0.43*,81*,12*,98*,8.7*,35*
Cc1cnc(C(=O)NCc2ccc(Cl)cc2Cl)cn1,-2,-11,5,0.7,1,-1,nt,nt,nt
COc1cc2c(cc1NC(=O)CN(C)Cc1nc3ccccc3c(=O)[nH]1)oc1ccccc12,3,15,11,0.72,0,0,nt,nt,nt
Cc1ccnc(NC(=O)c2ccccc2[N+](=O)[O-])c1,3,-2,2,0.7,2,1,nt,nt,nt
COCCCNC(=O)CSc1nc2ccccc2c(=O)n1CCc1ccc(S(N)(=O)=O)cc1,2,-2,1,0.69,-1,-1,nt,nt,nt
COc1ccc(/C=N/Nc2ncnc(Cl)c2N)cc1OC,3,4,-1,nt,1,0,nt,nt,nt
Cc1ccc(S(=O)(=O)N/N=C\c2ccc([N+](=O)[O-])o2)cc1C,9,-3,11,nt,25*,16*,100*,9.5*,41*
NC(=O)c1ccsc1NC(=O)COC(=O)c1ccc([N+](=O)[O-])o1,9,nt,8,0.62,97*,13*,97*,8.3*,19
O=C(NCCCn1ccnc1)C(=O)NCC(c1cccnc1)N1CCN(c2ccccc2)CC1 (stereo unspecified),1,-9,-3,0.74,97*,98*,-5,0,0
Nc1[nH]c(=O)ncc1-c1ccc([N+](=O)[O-])cc1,4,nt,nt,nt,nt,nt,nt,nt,nt
COc1ccc(C2=CC(=O)C[C@H](c3ccc(Cl)cc3)C2)cc1,2,nt,12,nt,2,-1,nt,nt,nt
